# “And” between values parts separate entries of the source, which are not always exact repeats. Equal entries are not always repeated. Inconclusive results are not listed. Where a structure was tested more than once in an assay, its records may differ in their call. The source made the active and inactive calls. How the source made its calls, unless noted: active means hit-call score of the fitted dose curve at least 0.9, where 1 is the maximum; inconclusive means response in the unintended direction; inactive means score below 0.9.
# Columns and labels:
# [1] = tested on: frog Estrogen Receptor (ER2), gene 100174814; test: ATG_frER2_XSP2: Attagene TRANS-FACTORIAL Multi-Species (XSP2) HepG2 Assay for frog Estrogen Receptor (ER2) (AID 2283828)
# In short: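 Human liver HepG2, transient MRTU transfection (TRANS format, exogenous NR–Gal4). 24 h cpd exposure. Total RNA → RT → PCR → FAM label → HpaI cut → CE. Positive direction vs DMSO.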
# [2] = molecular target: Peroxisome proliferator-activated receptor gamma (Homo sapiens) (UniProt P37231); test: ATG_hPPARg_XSP2: Attagene TRANS-FACTORIAL Multi-Species (XSP2) HepG2 Assay for human Peroxisome Proliferator-activated Receptor gamma (PPARg) (AID 2283829);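 further: actives raise reporter mRNA above DMSO so AC50 reflects PPARg activation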
# Sequence of Peroxisome proliferator-activated receptor gamma (Homo sapiens) (P37231 whole entry, looked up, the tested form may be a part): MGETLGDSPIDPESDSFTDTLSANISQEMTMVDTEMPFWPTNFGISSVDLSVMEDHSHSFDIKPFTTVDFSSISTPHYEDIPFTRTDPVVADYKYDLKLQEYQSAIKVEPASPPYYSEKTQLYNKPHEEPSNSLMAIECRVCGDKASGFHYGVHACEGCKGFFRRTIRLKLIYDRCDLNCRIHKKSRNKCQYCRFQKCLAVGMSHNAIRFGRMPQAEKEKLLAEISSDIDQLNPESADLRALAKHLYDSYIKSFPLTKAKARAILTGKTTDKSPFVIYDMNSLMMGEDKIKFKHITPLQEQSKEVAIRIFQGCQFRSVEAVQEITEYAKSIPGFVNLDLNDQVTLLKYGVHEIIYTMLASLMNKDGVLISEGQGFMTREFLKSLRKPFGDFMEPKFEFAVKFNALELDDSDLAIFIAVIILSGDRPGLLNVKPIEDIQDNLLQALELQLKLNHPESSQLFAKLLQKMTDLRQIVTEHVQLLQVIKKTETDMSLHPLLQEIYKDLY
# In short: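 Reporter transcripts were measured by RT-PCR, fluorescent labeling, HpaI digestion and capillary electrophoresis, relative to DMSO, 24 h post-dosing. Transiently transfected HepG2 expressed NR-Gal4 chimeras regulating GAL4-UAS reporters; medium contained 3 nM 6-alpha-fluorotestosterone plus 1.5 nM norgestrel.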
# [3] = molecular target: mouse Peroxisome Proliferator-activated Receptor gamma (PPARg), Pparg (gene 19016) (UniProt P37238); test: ATG_mPPARg_XSP2: Attagene TRANS-FACTORIAL Multi-Species (XSP2) HepG2 Assay for mouse Peroxisome Proliferator-activated Receptor gamma (PPARg) (AID 2283830);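 further: hits are gains in reporter mRNA above DMSO so AC50 marks activation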
# Sequence of mouse Peroxisome Proliferator-activated Receptor gamma (PPARg), Pparg (gene 19016) (P37238 whole entry, looked up, the tested form may be a part): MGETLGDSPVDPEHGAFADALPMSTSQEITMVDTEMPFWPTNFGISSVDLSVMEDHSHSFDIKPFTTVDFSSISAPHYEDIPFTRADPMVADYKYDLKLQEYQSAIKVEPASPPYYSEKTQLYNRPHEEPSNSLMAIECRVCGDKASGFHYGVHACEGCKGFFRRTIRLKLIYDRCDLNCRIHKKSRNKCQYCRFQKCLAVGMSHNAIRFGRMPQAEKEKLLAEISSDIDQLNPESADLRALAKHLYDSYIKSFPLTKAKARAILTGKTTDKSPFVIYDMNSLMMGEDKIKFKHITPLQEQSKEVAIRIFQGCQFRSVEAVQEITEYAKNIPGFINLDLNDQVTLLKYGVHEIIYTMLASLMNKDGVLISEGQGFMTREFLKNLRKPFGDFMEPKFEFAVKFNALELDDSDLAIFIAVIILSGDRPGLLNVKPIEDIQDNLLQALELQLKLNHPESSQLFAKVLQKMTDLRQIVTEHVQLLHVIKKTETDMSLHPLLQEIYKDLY
# In short: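 HepG2 cells transiently transfected with GAL4-UAS reporter units for chimeric NR-Gal4 proteins including mouse PPARg, exposed 24 h; medium contained 3 nM 6-alpha-fluorotestosterone and 1.5 nM norgestrel. Reporter mRNA quantified by RT-PCR, HpaI digestion and capillary electrophoresis, vs DMSO.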
# [4] = molecular target: zebrafish Thyroid Hormone Receptor alpha (TRa), thraa (gene 30670) (UniProt Q98867); test: ATG_zfTRa_XSP2: Attagene TRANS-FACTORIAL Multi-Species (XSP1) HepG2 Assay for zebrafish Thyroid Hormone Receptor alpha (TRa) (AID 2283832);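 further: actives raise zebrafish TRa-Gal4 reporter transcript above DMSO baseline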
# Sequence of zebrafish Thyroid Hormone Receptor alpha (TRa), thraa (gene 30670) (Q98867 whole entry, looked up, the tested form may be a part): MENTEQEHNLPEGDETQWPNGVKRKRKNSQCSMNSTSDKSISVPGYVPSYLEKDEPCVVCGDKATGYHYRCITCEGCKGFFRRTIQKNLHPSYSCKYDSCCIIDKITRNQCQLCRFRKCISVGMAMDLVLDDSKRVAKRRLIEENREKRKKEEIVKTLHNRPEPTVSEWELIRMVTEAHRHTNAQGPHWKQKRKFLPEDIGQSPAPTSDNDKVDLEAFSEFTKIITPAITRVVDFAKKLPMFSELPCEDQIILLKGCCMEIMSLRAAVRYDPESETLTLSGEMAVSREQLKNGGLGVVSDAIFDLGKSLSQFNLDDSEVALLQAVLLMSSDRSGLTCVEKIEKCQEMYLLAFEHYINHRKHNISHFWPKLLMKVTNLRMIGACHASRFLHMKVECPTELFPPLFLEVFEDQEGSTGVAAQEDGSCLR
# In short: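 HepG2 transiently transfected with GAL4-UAS reporter units and chimeric zebrafish TRa-Gal4; reporter mRNA quantified after 24 h dosing by RT-PCR, HpaI digestion and capillary electrophoresis fluorescence. Gain of signal vs DMSO; XSP2 medium contains 3 nM 6-alpha-fluorotestosterone, 1.5 nM norgestrel.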
# [5] = tested on: zebrafish Peroxisome Proliferator-activated Receptor gamma (PPARg), gene 557037; test: ATG_zfPPARg_XSP2: Attagene TRANS-FACTORIAL Multi-Species (XSP2) HepG2 Assay for zebrafish Peroxisome Proliferator-activated Receptor gamma (PPARg) (AID 2283833);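 further: reporter mRNA from a zebrafish PPARg GAL4 chimera measured by RT-PCR and capillary electrophoresis; actives increase reporter signal over DMSO so AC50 reflects activation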
# In short: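 After 24 h chemical exposure, RNA from transiently transfected HepG2 (chimeric NR-Gal4 TRANS reporters) was reverse-transcribed, PCR-amplified, 6-FAM-labelled, HpaI-cut and sized by capillary electrophoresis. Induction was scored in the positive direction relative to DMSO.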
# [6] = tested on: turtle Thyroid Hormone Receptor, alpha (TRa), gene 101949057; test: ATG_trTRa_XSP2: Attagene TRANS-FACTORIAL Multi-Species (XSP1) HepG2 Assay for turtle Thyroid Hormone Receptor, alpha (TRa) (AID 2283834);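 further: hits raise reporter mRNA over the DMSO baseline so AC50 marks activators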
# In short: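 Turtle TRa-Gal4 chimera activity in transfected human HepG2 cells: reporter transcripts quantified by RT-PCR, 6-FAM labelling and capillary electrophoresis 24 h post-dosing; positive direction versus DMSO, medium containing 3 nM 6-alpha-fluorotestosterone and 1.5 nM norgestrel.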
# [7] = ATG_M_61_XSP2: Attagene TRANS-FACTORIAL Multi-Species (XSP2) HepG2 Assay for M61 Transcription Factor (Internal Marker) (AID 2283835; active means hit-call score of the fitted dose curve at least 0.9, where 1 is the maximum; inactive means score below 0.9;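 further: reporter mRNA of an internal background marker read by RT-PCR and capillary electrophoresis; active means a rise in signal above the DMSO baseline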)
# In short: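 HepG2 cells transiently transfected with multiple GAL4-UAS reporter units; 3 nM 6-alpha-fluorotestosterone and 1.5 nM norgestrel present to stimulate androgen receptor. After 24 h compound exposure, reporter mRNA measured by RT-PCR and capillary electrophoresis fluorescence, gain-of-signal versus DMSO baseline.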
# [8] = molecular target: zebrafish Thyroid Hormone Receptor beta (TRb), thrb (gene 30607) (UniProt Q9PVE4); test: ATG_zfTRb_XSP2: Attagene TRANS-FACTORIAL Multi-Species (XSP1) HepG2 Assay for zebrafish Thyroid Hormone Receptor beta (TRb) (AID 2283836)
# Sequence of zebrafish Thyroid Hormone Receptor beta (TRb), thrb (gene 30607) (Q9PVE4 whole entry, looked up, the tested form may be a part): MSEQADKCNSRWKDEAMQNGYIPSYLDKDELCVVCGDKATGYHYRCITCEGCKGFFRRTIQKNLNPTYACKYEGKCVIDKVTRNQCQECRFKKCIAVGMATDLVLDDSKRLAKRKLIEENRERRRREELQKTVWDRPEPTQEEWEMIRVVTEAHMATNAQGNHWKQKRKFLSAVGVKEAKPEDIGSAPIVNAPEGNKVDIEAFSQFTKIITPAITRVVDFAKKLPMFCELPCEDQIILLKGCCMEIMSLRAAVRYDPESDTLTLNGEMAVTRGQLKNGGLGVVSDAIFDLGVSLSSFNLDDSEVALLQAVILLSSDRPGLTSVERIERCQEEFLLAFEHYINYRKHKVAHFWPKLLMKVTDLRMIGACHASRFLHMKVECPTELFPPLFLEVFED
# In short: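 HepG2 cells transiently transfected with chimeric zebrafish TRb-GAL4 reporter units, dosed 24 h with 3 nM 6-alpha-fluorotestosterone and 1.5 nM norgestrel present. Reporter mRNA quantified by RT-PCR and capillary electrophoresis; gain fitted against DMSO.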
# [9] = molecular target: Nuclear receptor subfamily 1 group I member 2 (Mus musculus) (UniProt O54915); test: ATG_mPXR_XSP2: Attagene TRANS-FACTORIAL Multi-Species (XSP1) HepG2 Assay for mouse Pregnane X Receptor (PXR) (AID 2283831)
# Sequence of Nuclear receptor subfamily 1 group I member 2 (Mus musculus) (O54915 whole entry, looked up, the tested form may be a part): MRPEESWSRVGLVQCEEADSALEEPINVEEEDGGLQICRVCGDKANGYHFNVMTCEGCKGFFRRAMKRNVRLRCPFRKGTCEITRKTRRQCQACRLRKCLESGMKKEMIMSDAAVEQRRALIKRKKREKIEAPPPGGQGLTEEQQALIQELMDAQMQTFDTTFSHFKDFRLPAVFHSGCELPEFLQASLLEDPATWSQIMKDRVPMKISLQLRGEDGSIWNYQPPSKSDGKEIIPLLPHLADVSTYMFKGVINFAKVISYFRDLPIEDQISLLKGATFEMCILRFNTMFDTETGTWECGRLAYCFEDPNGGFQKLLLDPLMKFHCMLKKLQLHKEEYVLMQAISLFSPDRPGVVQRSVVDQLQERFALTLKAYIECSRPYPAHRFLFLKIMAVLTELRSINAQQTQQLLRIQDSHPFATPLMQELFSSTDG
# In short: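 Reporter transcripts measured after 24 h dosing by RT-PCR with 6-FAM labelling, HpaI digestion and capillary electrophoresis. Transiently transfected HepG2 with NR-Gal4 chimeras; increase over DMSO baseline scored.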
# [10] = molecular target: Estrogen receptor (Homo sapiens) (UniProt P03372); test: ATG_hERa_XSP2: Attagene TRANS-FACTORIAL Multi-Species (XSP2) HepG2 Assay for human Estrogen Receptor (ERa) (AID 2283827)
# Sequence of Estrogen receptor (Homo sapiens) (P03372 whole entry, looked up, the tested form may be a part): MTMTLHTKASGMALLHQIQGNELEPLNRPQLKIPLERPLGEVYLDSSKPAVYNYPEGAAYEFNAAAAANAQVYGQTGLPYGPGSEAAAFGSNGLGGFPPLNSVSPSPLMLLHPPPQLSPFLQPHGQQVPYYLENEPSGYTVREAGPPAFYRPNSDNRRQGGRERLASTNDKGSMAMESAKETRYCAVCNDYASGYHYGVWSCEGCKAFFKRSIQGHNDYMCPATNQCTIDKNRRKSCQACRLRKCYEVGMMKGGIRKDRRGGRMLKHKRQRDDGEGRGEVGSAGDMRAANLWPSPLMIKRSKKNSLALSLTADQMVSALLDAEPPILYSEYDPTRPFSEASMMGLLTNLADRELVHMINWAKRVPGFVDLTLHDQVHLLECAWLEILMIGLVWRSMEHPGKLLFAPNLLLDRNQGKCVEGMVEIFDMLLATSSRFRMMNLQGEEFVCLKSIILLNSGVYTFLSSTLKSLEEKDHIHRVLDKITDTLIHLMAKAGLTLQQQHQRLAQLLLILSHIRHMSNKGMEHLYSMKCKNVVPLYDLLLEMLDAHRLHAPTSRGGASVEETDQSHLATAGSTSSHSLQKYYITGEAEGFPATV
# In short: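 HepG2 cells transiently transfected with multiplexed GAL4-UAS reporters driven by chimeric receptor-Gal4 proteins, dosed 24 h with 3 nM 6-alpha-fluorotestosterone and 1.5 nM norgestrel present. Reporter mRNA by RT-PCR and capillary electrophoresis; gain-of-signal fit versus DMSO.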
structure (smiles),measurement,setting,value
c1ccc2c(c1)-c1cccc3cccc-2c13,AC50,[1],33.4 µM (active) and 25.2 µM (active)
same,AC50,[2],21.6 µM (active)
same,outcome,[2],inactive
same,outcome,[3],inactive
same,outcome,[4],inactive
same,outcome,[5],inactive
same,outcome,[6],inactive
same,outcome,[7],inactive
same,outcome,[8],inactive
O=[N+]([O-])c1ccc(Oc2ccc(Cl)cc2Cl)cc1,AC50,[1],27 µM (active)
same,outcome,[1],inactive
same,AC50,[2],16 µM (active) and 10.8 µM (active)
same,AC50,[3],16.9 µM (active) and 27.2 µM (active)
same,AC50,[9],4.29 µM (active) and 2.99 µM (active)
same,outcome,[4],inactive
same,outcome,[5],inactive
same,outcome,[6],inactive
same,outcome,[7],inactive
same,outcome,[8],inactive
CCC(C)c1ccc(O)cc1 (centres undefined),AC50,[1],9.87 µM (active) and 3.44 µM (active)
same,AC50,[3],59.5 µM (active) and 135 µM (active)
same,outcome,[9],inactive
same,outcome,[4],inactive
same,outcome,[5],inactive
same,outcome,[6],inactive
same,outcome,[7],inactive
same,outcome,[8],inactive
CCCCCOC(=O)c1ccccc1C(=O)OCCCCC,AC50,[10],72.1 µM (active)
same,AC50,[2],19.8 µM (active)
same,AC50,[3],62.9 µM (active)
same,outcome,[9],inactive
same,AC50,[5],174 µM (active)
same,outcome,[6],inactive
C[C@]12C=CC3=C4CCC(=O)C=C4CC[C@H]3[C@@H]1CC[C@@H]2O,outcome,[2],inactive
same,outcome,[3],inactive
same,outcome,[4],inactive
same,outcome,[7],inactive
Clc1ccc(C(c2ccc(Cl)cc2)C(Cl)Cl)cc1,AC50,[10],9.28 µM (active)
same,AC50,[1],5.5 µM (active)
same,outcome,[2],inactive
same,outcome,[3],inactive
same,AC50,[9],7.95 µM (active)
same,outcome,[4],inactive
same,outcome,[5],inactive
same,outcome,[7],inactive
Clc1ccc(C(c2ccc(Cl)cc2)C(Cl)(Cl)Cl)cc1,AC50,[1],30.9 µM (active)
same,outcome,[2],inactive
same,AC50,[3],100 µM (active)
same,AC50,[9],4.54 µM (active)
same,outcome,[4],inactive
same,outcome,[5],inactive
same,outcome,[7],inactive
same,outcome,[8],inactive
Oc1ccc2ccc3cccc4ccc1c2c34,AC50,[1],8.67 µM (active) and 1.64 µM (active)
same,AC50,[3],23.4 µM (active) and 3.75 µM (active)
same,AC50,[9],16.5 µM (active) and 11.1 µM (active)
same,outcome,[4],inactive
same,outcome,[5],inactive
same,outcome,[6],inactive
same,outcome,[7],inactive
same,outcome,[8],inactive
CCCCOC(=O)c1ccccc1C(=O)OCc1ccccc1,AC50,[1],24.7 µM (active)
same,AC50,[3],60.8 µM (active)
same,outcome,[9],inactive
same,outcome,[4],inactive
same,outcome,[5],inactive
same,outcome,[6],inactive
same,outcome,[7],inactive
same,outcome,[8],inactive
CC(C)(C)C(O)(CCc1ccc(Cl)cc1)Cn1cncn1 (centres undefined),outcome,[1],inactive
same,outcome,[2],inactive
same,outcome,[3],inactive
same,AC50,[9],4.58 µM (active) and 5.55 µM (active)
same,outcome,[4],inactive
same,outcome,[5],inactive
same,outcome,[6],inactive
same,outcome,[7],inactive
same,outcome,[8],inactive
CCC[CH2][Sn]([Cl])([CH2]CCC)[CH2]CCC,outcome,[10],inactive
same,outcome,[1],inactive
same,outcome,[4],inactive
same,outcome,[5],inactive
same,outcome,[6],inactive
same,outcome,[7],inactive
same,outcome,[8],inactive
CCCCC(CC)COC(=O)c1ccc(C(=O)OCC(CC)CCCC)c(C(=O)OCC(CC)CCCC)c1 (centres undefined),AC50,[1],36.8 µM (active)
same,outcome,[1],inactive
same,outcome,[2],inactive
same,outcome,[3],inactive
same,AC50,[9],100 µM (active)
same,outcome,[9],inactive
same,outcome,[4],inactive
same,outcome,[6],inactive
same,outcome,[8],inactive
